About 7,900 targets were measured; listed, in parts, are those with a hit and a random draw of the rest. About 0.6% of all pairs of compound and target were hits. Values without a mark were called inactive.

For 34 targets, log2 fold change results are on record in the supplement of paper PMC10849652.

UniProt Q9Y287, sequence (Q9Y287 whole entry, looked up): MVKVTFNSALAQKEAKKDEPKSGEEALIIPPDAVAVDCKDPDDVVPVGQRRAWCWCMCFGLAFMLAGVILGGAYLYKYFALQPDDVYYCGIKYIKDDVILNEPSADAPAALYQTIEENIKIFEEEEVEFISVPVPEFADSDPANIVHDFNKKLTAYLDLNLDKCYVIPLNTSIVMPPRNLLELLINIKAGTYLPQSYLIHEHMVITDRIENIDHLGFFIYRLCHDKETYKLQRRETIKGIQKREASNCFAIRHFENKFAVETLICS
UniProt Q9H3U5, sequence (Q9H3U5 whole entry, looked up): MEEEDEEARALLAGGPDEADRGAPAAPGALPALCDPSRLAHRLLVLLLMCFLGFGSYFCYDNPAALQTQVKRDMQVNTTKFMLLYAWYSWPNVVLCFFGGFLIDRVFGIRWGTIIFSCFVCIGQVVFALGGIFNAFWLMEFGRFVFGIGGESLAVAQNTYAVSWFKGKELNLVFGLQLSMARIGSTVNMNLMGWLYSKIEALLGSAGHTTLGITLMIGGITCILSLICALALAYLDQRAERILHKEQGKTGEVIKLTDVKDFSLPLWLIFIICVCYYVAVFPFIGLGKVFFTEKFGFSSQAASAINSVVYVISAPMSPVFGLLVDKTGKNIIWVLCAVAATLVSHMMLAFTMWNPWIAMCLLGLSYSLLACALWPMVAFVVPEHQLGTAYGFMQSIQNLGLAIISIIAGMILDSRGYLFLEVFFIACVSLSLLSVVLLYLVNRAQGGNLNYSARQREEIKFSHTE
UniProt Q8NC54, sequence (Q8NC54 whole entry, looked up): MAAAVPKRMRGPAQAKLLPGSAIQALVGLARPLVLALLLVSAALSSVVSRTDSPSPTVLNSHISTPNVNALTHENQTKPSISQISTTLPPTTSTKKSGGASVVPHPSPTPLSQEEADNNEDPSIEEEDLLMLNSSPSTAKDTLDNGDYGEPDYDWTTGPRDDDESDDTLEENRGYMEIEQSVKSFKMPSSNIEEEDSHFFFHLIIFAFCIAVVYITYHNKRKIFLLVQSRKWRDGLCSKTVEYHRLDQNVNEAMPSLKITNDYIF
UniProt Q96A72, sequence (Q96A72 whole entry, looked up): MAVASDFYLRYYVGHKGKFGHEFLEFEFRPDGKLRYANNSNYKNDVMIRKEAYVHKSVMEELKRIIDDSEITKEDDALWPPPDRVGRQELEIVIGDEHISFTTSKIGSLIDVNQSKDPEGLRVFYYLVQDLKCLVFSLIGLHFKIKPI
UniProt Q86WA8, sequence (Q86WA8 whole entry, looked up): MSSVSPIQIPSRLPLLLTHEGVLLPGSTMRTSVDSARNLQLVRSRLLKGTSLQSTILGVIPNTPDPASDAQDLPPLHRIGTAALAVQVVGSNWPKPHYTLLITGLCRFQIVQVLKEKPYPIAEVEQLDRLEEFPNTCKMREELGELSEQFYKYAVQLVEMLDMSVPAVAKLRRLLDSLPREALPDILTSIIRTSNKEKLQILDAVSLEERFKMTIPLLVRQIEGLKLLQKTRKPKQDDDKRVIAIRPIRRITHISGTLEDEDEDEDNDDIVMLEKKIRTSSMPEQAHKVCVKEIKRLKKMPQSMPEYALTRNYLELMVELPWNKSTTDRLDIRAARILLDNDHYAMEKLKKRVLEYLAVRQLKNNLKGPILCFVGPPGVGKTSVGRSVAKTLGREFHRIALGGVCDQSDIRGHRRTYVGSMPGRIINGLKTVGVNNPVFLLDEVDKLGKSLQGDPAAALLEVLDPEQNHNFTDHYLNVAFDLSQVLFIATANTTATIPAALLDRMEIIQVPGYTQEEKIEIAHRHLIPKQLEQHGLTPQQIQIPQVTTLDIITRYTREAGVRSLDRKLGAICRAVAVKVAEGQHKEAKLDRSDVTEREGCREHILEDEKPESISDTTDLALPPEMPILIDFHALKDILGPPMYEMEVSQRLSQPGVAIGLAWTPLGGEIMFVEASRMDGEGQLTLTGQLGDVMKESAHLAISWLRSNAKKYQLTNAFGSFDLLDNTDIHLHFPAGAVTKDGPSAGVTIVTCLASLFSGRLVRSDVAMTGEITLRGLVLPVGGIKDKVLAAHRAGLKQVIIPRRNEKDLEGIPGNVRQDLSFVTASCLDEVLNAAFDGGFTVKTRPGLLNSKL
UniProt O95568, sequence (O95568 whole entry, looked up): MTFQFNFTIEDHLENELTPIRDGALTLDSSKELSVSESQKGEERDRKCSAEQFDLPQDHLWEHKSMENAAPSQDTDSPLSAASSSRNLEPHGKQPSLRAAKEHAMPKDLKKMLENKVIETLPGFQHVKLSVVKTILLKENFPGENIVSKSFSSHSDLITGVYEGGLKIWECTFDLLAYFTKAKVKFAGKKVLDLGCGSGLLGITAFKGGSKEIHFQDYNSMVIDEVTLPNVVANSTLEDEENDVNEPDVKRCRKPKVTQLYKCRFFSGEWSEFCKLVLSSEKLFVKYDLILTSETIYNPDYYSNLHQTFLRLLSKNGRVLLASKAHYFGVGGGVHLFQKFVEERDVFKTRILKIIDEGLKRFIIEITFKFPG
UniProt Q9Y4K4, sequence (Q9Y4K4 whole entry, looked up): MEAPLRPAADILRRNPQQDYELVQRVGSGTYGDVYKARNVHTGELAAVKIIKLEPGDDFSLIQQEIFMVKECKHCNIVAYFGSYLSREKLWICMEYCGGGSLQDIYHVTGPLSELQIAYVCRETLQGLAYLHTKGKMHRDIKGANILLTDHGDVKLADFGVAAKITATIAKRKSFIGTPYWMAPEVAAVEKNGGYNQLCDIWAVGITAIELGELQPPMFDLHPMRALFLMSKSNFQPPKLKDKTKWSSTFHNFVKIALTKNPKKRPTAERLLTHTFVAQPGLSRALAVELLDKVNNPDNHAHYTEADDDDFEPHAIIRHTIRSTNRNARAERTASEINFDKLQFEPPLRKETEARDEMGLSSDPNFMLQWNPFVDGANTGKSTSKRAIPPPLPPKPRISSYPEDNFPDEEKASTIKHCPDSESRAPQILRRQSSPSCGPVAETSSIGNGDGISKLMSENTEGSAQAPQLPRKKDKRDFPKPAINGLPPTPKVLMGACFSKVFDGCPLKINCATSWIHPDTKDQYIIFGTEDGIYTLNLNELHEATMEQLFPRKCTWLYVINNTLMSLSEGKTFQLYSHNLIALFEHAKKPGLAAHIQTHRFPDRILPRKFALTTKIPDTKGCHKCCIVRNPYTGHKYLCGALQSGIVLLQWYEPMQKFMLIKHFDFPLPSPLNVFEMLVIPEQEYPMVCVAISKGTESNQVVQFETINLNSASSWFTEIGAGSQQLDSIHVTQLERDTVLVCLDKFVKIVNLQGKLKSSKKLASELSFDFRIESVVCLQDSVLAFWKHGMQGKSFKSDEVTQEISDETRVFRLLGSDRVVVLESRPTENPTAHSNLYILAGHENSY
UniProt P27448, sequence (P27448 whole entry, looked up): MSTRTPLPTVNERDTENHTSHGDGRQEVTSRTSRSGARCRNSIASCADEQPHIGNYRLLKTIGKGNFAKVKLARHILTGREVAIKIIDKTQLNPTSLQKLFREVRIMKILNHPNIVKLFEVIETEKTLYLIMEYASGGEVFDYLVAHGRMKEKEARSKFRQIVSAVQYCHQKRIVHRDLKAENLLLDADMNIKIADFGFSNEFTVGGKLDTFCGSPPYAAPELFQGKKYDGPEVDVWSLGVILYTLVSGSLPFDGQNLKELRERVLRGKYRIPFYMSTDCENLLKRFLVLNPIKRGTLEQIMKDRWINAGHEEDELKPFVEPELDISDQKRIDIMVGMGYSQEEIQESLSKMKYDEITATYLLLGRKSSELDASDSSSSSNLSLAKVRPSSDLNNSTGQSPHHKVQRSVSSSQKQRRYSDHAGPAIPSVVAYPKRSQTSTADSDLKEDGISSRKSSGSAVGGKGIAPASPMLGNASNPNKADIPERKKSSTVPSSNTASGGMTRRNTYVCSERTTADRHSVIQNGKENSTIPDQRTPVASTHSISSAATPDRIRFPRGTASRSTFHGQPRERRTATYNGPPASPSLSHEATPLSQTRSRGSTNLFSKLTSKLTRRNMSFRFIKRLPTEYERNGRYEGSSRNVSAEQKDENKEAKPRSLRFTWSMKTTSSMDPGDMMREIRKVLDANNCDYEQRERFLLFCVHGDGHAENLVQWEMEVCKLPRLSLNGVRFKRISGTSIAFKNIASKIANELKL
UniProt O94889, sequence (O94889 whole entry, looked up): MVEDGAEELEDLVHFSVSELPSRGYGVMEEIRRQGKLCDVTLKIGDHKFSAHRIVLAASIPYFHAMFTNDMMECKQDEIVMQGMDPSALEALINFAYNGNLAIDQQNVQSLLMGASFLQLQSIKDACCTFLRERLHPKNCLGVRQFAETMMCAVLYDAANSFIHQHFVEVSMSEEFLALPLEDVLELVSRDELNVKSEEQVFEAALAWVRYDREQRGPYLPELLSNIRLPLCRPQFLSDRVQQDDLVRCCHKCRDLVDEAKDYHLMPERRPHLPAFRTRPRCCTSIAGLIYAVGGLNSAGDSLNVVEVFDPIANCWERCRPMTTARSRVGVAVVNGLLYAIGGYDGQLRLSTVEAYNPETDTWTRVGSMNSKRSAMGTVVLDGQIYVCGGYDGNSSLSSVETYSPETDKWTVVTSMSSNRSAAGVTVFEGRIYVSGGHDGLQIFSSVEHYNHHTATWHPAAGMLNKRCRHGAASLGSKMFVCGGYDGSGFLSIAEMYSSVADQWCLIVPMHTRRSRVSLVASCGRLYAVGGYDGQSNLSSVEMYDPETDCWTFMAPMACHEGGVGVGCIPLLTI
UniProt Q13257, sequence (Q13257 whole entry, looked up): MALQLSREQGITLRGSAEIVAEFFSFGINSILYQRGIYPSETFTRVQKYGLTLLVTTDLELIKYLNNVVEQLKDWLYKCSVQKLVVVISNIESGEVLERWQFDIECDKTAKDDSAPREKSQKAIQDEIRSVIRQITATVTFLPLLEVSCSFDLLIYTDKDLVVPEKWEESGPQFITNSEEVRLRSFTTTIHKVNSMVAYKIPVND

Compound in this assay: Cc1sc2c(c1C)C(c1ccc(Cl)cc1)=N[C@@H](CC(=O)OC(C)(C)C)c1nnc(C)n1-2
Nature of the assay: log2 fold change, soluble protein after heating vs DMSO (PISA); higher = thermal stabilisation; K562 cells, 10 uM, 30 min; active = over 0.2 and 3.5 SD of the protein, either way, in both replicates (recomputed). The method in brief: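 Quantification of soluble protein used TMTpro 16plex LC-MS/MS, with channel sums equalised. Samples were the supernatant after 21,000xg for 90 min of pooled aliquots from K562 cells (2×10^6 cells/mL) treated with 10 μM compound for 30 min, heated for 3 min over 48°C-58°C, and extracted in PBS with 0.5% NP-40 at 4°C. Values, from duplicates, describe thermal stability against control samples on a log2 fold-change scale.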
As to LEO1 (UniProt Q8WVC0), the log2 fold change is -0.016.
Regarding LRFN1 (UniProt Q9P244), the log2 fold change was -0.02.
LNPK (UniProt Q9C0E8): the log2 fold change was -0.01.
Then LGALS8 isoform 2 (UniProt O00214), with -0.022; and MIEF1 (UniProt L0R8F8), with -0.092.
Take METTL18 (UniProt O95568): the log2 fold change is -0.055.
Then LMNA (UniProt P02545), with -0.017.
As to KPNB1 (UniProt Q14974), the log2 fold change is 0.001.
Regarding KDM5D isoform 3 (UniProt Q9BY66), the log2 fold change is -0.022.
Take MED1 (UniProt Q15648): the log2 fold change is 0.079.
As for MAD2L1 (UniProt Q13257), the log2 fold change was -0.021.
For ITM2B (UniProt Q9Y287), the log2 fold change was -0.028.
Regarding MAP2K2 (UniProt P36507), the log2 fold change is -0.027.
On to KLHDC4 (UniProt Q8TBB5), for which the log2 fold change is 0.084.
Regarding LEMD3 (UniProt Q9Y2U8), the log2 fold change was -0.031.
For the target MARK2 (UniProt E9PC69), the log2 fold change was 0.126.
As for METAP1D (UniProt Q6UB28), the log2 fold change was 0.08.
Turning to MAP4K5 (UniProt Q9Y4K4), the log2 fold change is 0.05.
Turning to KLHL18 (UniProt O94889), the log2 fold change is 0.017.
Then MARK3 (UniProt P27448), with 0.121; and MAP2K3 isoform 3 (UniProt P46734), with 0.026.
As to MED7 (UniProt O43513), the log2 fold change was 0.016.
IGFBP4 (UniProt P22692): the log2 fold change was -0.103.
As to MAPRE3 (UniProt Q9UPY8), the log2 fold change is -0.01.
For the target KCT2 (UniProt Q8NC54), the log2 fold change was -0.014.
Then MAGOHB (UniProt Q96A72), with -0.153; and LARP4B (UniProt Q92615), with 0.081.
As for MCCC2 (UniProt Q9HCC0), the log2 fold change was -0.022.
With KPNA4 (UniProt O00629), the log2 fold change is 0.004.
Then MFSD1 isoform 6 (UniProt Q9H3U5), with -0.029; and MED16 (UniProt Q9Y2X0), with 0.093; and LONP2 (UniProt Q86WA8), with 0.009.
For LSS (UniProt P48449), the log2 fold change is -0.018.
In the case of IPO7 (UniProt O95373), the log2 fold change was -0.025.
